FLuc modulator – qHTS profiling assay for firefly luciferase inhibitor/activator using purifed enzyme and Km concentrations of substrates (counterscreen for miR-21 project); Luciferin 4-monooxygenase (Photinus pyralis), P08659; purified FLuc, Km substrates, luminescence inhibition; 360,000 compounds, 6.9% hits; Potency, µM (top dose mostly 57.5 µM), actives largely listed as inhibitors; note: nearly all actives have a fitted effect of over 55% in size
Target sequence (P08659 whole entry, looked up): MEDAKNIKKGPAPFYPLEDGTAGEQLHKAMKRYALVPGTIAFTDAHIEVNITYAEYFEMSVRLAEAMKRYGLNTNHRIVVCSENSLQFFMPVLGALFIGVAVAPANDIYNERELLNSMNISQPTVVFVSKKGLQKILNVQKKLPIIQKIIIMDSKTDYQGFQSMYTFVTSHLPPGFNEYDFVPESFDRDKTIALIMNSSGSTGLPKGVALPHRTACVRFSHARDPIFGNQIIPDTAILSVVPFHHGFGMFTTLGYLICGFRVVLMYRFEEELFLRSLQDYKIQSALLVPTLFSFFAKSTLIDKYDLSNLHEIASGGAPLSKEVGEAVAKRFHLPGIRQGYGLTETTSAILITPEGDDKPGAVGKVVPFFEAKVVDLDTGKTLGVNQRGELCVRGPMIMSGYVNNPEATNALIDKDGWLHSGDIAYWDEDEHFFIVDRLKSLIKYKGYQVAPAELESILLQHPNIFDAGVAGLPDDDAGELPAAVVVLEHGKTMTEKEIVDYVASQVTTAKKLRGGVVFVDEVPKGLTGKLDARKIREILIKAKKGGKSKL
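Biochemical qHTS of compounds, final roughly 60 µM downward over six points, against 10 nM purified firefly luciferase using Km concentrations of substrates (10 uM D-luciferin, 10 uM ATP) in Tris acetate pH 7.5 buffer; luminescence output.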
Rab9 promoter act – qHTS Assay for Rab9 Promoter Activators; Huh7 Rab9 promoter-luciferase reporter, luminescence, 24 h; Potency, µM (top dose mostly 9.22 µM), actives largely listed as activators; 320,000 compounds, 2.8% hits; note: nearly all actives have a fitted effect of over 60% in size
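Promoter activation is measured as luciferase luminescence in Huh7 cells stably transfected with a Rab9 promoter–luciferase construct, following 24 h compound exposure at 37 °C and 10 min reagent incubation at ambient temperature.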
SMN2 splice up – qHTS Assay for Enhancers of SMN2 Splice Variant Expression; HEK293 SMN2-luciferase splicing reporter, luminescence, 30-36 h; Potency, µM (titrated, usually from 46.1 µM), actives largely listed as activators; 210,000 compounds, 2.8% hits; AID 1458, 2008; note: nearly all actives have a fitted effect of over 55% in size
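HEK293 cells carry an SMN2 […]–luciferase reporter in which exon 7 inclusion puts luciferase in frame. Cells were plated 10-12 h before compound addition, then incubated 30-36 h at 37C. ONE-Glo luminescence was read; sodium butyrate at 4.5 mM final served as control.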
NPC1 prom act – qHTS Assay for NPC1 Promoter Activators; AID 485313, 2010; Potency, µM (series often up to 9.22 µM), actives largely listed as activators; 320,000 compounds, 2.4% hits; Huh7 NPC1 promoter luciferase reporter, 24 h; note: nearly all actives have a fitted effect of over 60% in size
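In 1536-well qHTS, Huh7 cells harboring an NPC1 promoter–luciferase construct received compound for 24 h; activation was quantified by luminescence following luciferase reagent addition.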
ELG1 genotox – qHTS screen for small molecules that induce genotoxicity in human embryonic kidney (HEK293T) cells expressing luciferase-tagged ELG1; Potency, µM (top dose mostly 46 µM), usual class: activators; HEK293T ELG1-luciferase reporter, luminescence, 16 h; 330,000 compounds, 1.3% hits; AID 504466, 2011; note: nearly all actives have a fitted effect of over 60% in size
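Quantitative HTS format in 1536-well plates. HEK293T ELG1-luciferase reporter cells receive test compound and are incubated 16 hr at 37 °C, 5% CO2; ONE-Glo added, 30 min room temperature, then luminescence read.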
Hits are given with their value; . = inactive; ? = inconclusive; / = not tested or not shown; [ ] = dose if it differs, or a comment. Compounds with a hit are over-represented: about 7.4% of the library has one in this group of screens. Calls come from the whole dose curve; as a rule, active = well fitted curve in the direction sought with a large enough effect; inconclusive = small, poorly fitted or top-dose-only effect, or another doubt; inactive = no such curve, though single readings can be large; an effect the other way counts as inactive or inconclusive.

SMILES	FLuc modulator	Rab9 promoter act	SMN2 splice up	NPC1 prom act	ELG1 genotox
CC(=O)Nc1cccc(NC(=O)CSc2cn(CC(=O)N(C(C)C)C(C)C)c3ccccc23)c1	.	/	/	/	/
O=C(Nc1ccc(Br)cc1)N1CCCC(O)C1 (stereo not drawn)	.	.	.	.	.
CCCNC(=O)c1ccc(-c2nc3ccccc3s2)s1	0.338µM	0.708µM	2.82µM	?	0.206µM
COc1ccc(CCNC(=O)c2ccc(Br)cc2)cc1	?	.	/	.	.
COc1ccc2nc(NC(=O)c3cc(C)oc3C)sc2c1	1.3µM	2.8µM	16µM	?	?
Cc1cc(NC(=O)COC(=O)c2ccccc2NCCO)no1	/	/	/	/	.
O=C(Nc1ccccc1)c1ccc(-c2ccc(Br)cc2)o1	6.01µM	.	?	.	?
COc1ccc(/C=C/C(=O)Oc2ccc(C)cc2)cc1	12µM	.	/	.	.
Nc1c(-c2ccccc2)cnc2cc(-c3ccccc3)nn12	0.6µM	0.71µM	4.5µM	1.4µM	2.6µM
O=C(COc1ccc2ccccc2c1)NC1=NCCS1	4.8µM	?	.	4.5µM	.
CCOC(=O)CC1=NN(c2ccccc2)C(=O)C1	.	.	.	.	.
O=C(Nc1ccc2ccccc2c1)c1cccnc1	9.5µM	1.4µM	?	4µM	?
COc1ccc2c(=O)c(-c3nc(C)cs3)coc2c1	0.76µM	1.3µM	4.5µM	0.63µM	?
Cn1cnnc1SCC(=O)Nc1ccc2nc(SCc3ccccc3Cl)sc2c1	17µM	.	.	.	.
COc1cc(Cl)ccc1OCc1cc(C(=O)N2C[C@@H]3CCC[C@H]2C3)no1	9.5µM	4µM	/	3.2µM	2.9µM
Cc1ccccc1N=C1Nc2ccccc2CS1	4.78µM	0.631µM	12.6µM	1.41µM	?
CC(=O)c1sc2nc(C)cc(C)c2c1N	.	.	?	.	.
CN(Cc1ccccc1)C(=O)C1CCC(CNS(=O)(=O)c2ccc3c(c2)CCCC(=O)N3)CC1 (stereo not drawn)	.	/	/	/	/
O=C(O)c1ccccc1NC(=O)c1cc2ccccc2oc1=O	7.6µM	2.8µM	/	3.5µM	?
COc1ccc2c(c1)c(=O)c(C(=O)c1ccc(C)cc1)cn2Cc1ccccc1F	.	/	.	/	/
CC1CCN(S(=O)(=O)c2cccc(C(=O)NCc3cccs3)c2)CC1	.	.	.	.	.
CCN(CC)CCn1c2ccccc2c2nc3ccc([N+](=O)[O-])cc3cc21	?	.	/	.	23µM
CC1=C(/C=C\C(=O)O)C(C)(C)CCC1	/	/	.[9.22 µM]	/	/
CCCCC(=O)Nc1c(C(=O)N2CCN(c3ccccc3)CC2)oc2ccccc12	.	/	/	/	/
COc1ccc2cc3cc(C(=O)NC(C)C)oc3nc2c1	16.9µM	2µM	/	?	?
SMILES	FLuc modulator	Rab9 promoter act	SMN2 splice up	NPC1 prom act	ELG1 genotox
CSc1ncc(C(=O)NCc2ccc(C)cc2)c(C)n1	.	/	/	/	/
O=C(N/N=C/c1ccc2c(c1)OCO2)c1ccc(NC(=O)c2ccc(F)cc2)cc1	.	.	/	.	.
CCOC(=O)c1sc(-c2ccc(OC)cc2)cc1N	?	1.26µM	/	2.24µM	?
COc1ccccc1C(=O)Nc1ccc(OCC(=O)N2CCCCC2C)cc1 (stereo not drawn)	12µM	.	/	.	.
CCOc1ccc(Nc2ncnc3c2cnn3-c2ccc(F)cc2)cc1	.	/	/	/	/
CN1C(=O)c2cccc3c(S(=O)(=O)Nc4cccc(C(=O)O)c4)ccc1c23	?	/	.	/	/
CC(=O)Nc1ccc(S(=O)(=O)N2CCc3nc(-c4ccccc4)c4c(c3C2)CO[C@@H](C)C4)cc1	/	/	.[9.22 µM]	/	/
CCOc1ccc2nc(N3CCCC(C(=O)NCCCOC)C3)sc2c1 (stereo not drawn)	12µM	/	14µM	/	/
COc1ccc(/C=C/C(=O)Nc2ccccc2C(=O)N2CCCC2)cc1	9.5µM	?	.	?	.
CCOc1ccc(Sc2cc(C(=O)NCCc3ccccc3)c3ccccc3n2)cc1	.	/	/	/	/
CCCCN(CC)C(=O)CCn1c(=O)c2cccn2c2cccnc21	.	/	/	/	/
COc1ccc(NC(=O)Cn2ncc3c4ccccc4n(Cc4ccccc4)c3c2=O)cc1OC	.	/	.	/	/
CCOc1ccc2nc(N3CCC(C(=O)Nc4ccccc4CC)CC3)sc2c1	.	/	.	/	/
O=C(NCCc1ccccc1Cl)c1ccc2c(=O)n(-c3ccccc3)c(=O)[nH]c2c1	.	/	.	/	/
Cc1sc2c(c1C)CN(Cc1ccncc1)CN2C(=O)c1ccco1	?	.	.	.	.
Cc1ccc(C)c(N2CCN(C(=O)C(C)n3nc(C)c4sc5ccccc5c4c3=O)CC2)c1 (stereo not drawn)	15.1µM	/	/	/	/
CCN(CC)c1ccc(/C=N/NC(=O)C2CC2)cc1	15µM	?	/	.	?
Cc1ccc(C)c(NC(=O)C2CCCN(c3nc4ccccc4s3)C2)c1 (stereo not drawn)	.	/	.	/	/
O=C(c1ccc2c(c1)CCN2S(=O)(=O)c1ccc(Cl)cc1)N1CCN(c2ccccc2F)CC1	.	/	.	/	/
CCOc1cccc2cc(-c3cn4cc(C)ccc4n3)c(=O)oc12	0.12µM	0.562µM	2.82µM	0.631µM	?
Cc1occc1C(=O)Nc1ccc(S(N)(=O)=O)cc1	?	.	.	.	.
CCNC(=O)NC(=O)C(C)OC(=O)CCCSc1nc2ccccc2s1 (stereo not drawn)	.	.	.	.	.
COc1ccc(/C=N/Nc2snc(SC)c2C#N)cc1OC	2.1µM	2.8µM	?	2.8µM	.
CCC(=O)NC(c1cccs1)c1cc(Br)c2cccnc2c1O (stereo not drawn)	.	.	/	.	/
CC(C)(C)c1ccc(CN(Cc2ccco2)c2cnc(S(C)(=O)=O)nc2C(=O)Nc2ccc(F)cc2)cc1	.	/	/	/	/
SMILES	FLuc modulator	Rab9 promoter act	SMN2 splice up	NPC1 prom act	ELG1 genotox
CC(C)OC(=O)c1cccc(-c2ccc(C=O)o2)c1	?	.	13µM	.	?
O=C(c1ccccc1)c1ccc(-c2ccc(O)cc2)cc1	16.9µM	3.16µM	/	.	?
COc1ccc2c(c1)O[C@@H](c1ccc3c(c1)OCO3)[C@H](OC(=O)NCc1ccc3c(c1)OCO3)C2=O	/	/	.	/	/
Cc1cc(NC(=O)COC(=O)c2ccccc2S(=O)(=O)N(C)c2ccccc2)no1	.	.	6.3µM	.	.
CCN(C(=O)c1cnc2ccc(C)cn2c1=O)c1ccccc1	.	/	.	/	/
CC(C)(C)C(=O)Nc1nc2cc3c(cc2s1)OCO3	4.78µM	1.12µM	/	2µM	?
CCc1ccc(Nc2cc(C)nc3nc(Cc4ccc(Cl)cc4)nn23)cc1	.	/	.	/	/
CCc1nnc(NC(=O)c2ccc3c(=O)n4c(nc3c2)CCCCC4)s1	27µM	.	/	.	.
CC(C)Oc1cc(O)c2c(=O)c(-c3ccc(O)cc3)coc2c1	5.4µM	1.4µM	7.1µM	0.89µM	16µM
Cc1cc(-c2nnco2)c(C)n1-c1ccc(F)cc1	17µM	.	.	.	.
COc1ccc(/C=N/NC(=O)c2ccc3nc[nH]c3c2)cc1	21µM	.	/	.	.
CCOc1cnc(-c2ccccc2F)o1	17µM	.	.	.	.

Bioassay records deposited in PubChem BioAssay by National Center for Advancing Translational Sciences (NCATS).
